From the supplement of paper PMC8253809

System: HGGX39 (paediatric high-grade glioma line)
Assay: growth inhibition (% activity, log2 RLU normalised to DMSO / staurosporine); higher = more growth inhibition
Conditions: 33 µM
Procedure, shortened: (§1)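 For each approved drug, the growth-inhibition value is the replicate median of per-plate normalised CellTiter-Glo data. Luminescence was log2-transformed and expressed as % activity between solvent and positive control wells. Drugs were applied in triplicate at a single final concentration of about 33 μM for 7 days at 37 °C, 5% CO2 to pHGG cell lines and H9-derived neural stem cells.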

For `Oc1ccc(/C=C/c2cc(O)cc(O)c2)cc1`, which growth inhibition is on record?
The growth inhibition was 1.37%.

Which growth inhibition does the source give for `CN1C2CCCC1CC(NC(=O)c1nn(C)c3ccccc13)C2` (stereo not drawn) here?
The growth inhibition was 1.66%.

With `CC(C)(C)c1nc(-c2cccc(NS(=O)(=O)c3c(F)cccc3F)c2F)c(-c2ccnc(N)n2)s1` as the compound, how does the growth inhibition read?
Its growth inhibition is 5.46%.

How did the growth inhibition turn out when `CC(C)OC(=O)C(C)(C)Oc1ccc(C(=O)c2ccc(Cl)cc2)cc1` was run?
Its growth inhibition is 2.79%.

For `CC1CCc2cc(F)cc3c(=O)c(C(=O)O)cn1c23` (stereo not drawn), which growth inhibition is on record?
The growth inhibition was 1.41%.

With `CC(=O)NC[C@H]1CN(c2ccc(N3CCOCC3)c(F)c2)C(=O)O1` as the compound, how does the growth inhibition read?
Its growth inhibition is 3.34%.

`O=C(O)c1ccccc1` was tested. Which growth inhibition did it give?
The growth inhibition was 0.585%.

`Cc1ccnc2c1NC(=O)c1cccnc1N2C1CC1` was tested. Which growth inhibition did it give?
The growth inhibition was 0.921%.

Which growth inhibition does the source give for `Nc1nc2ccc(OC(F)(F)F)cc2s1` here?
The growth inhibition was 2.04%.

`CCOC(=O)c1ncn2c1CN(C)C(=O)c1cc(F)ccc1-2` was tested. Which growth inhibition did it give?
Its growth inhibition is 2.75%.

How did the growth inhibition turn out when `Nc1nccs1` was run?
Its growth inhibition is -0.0642%.

With `Cn1ccnc1S` as the compound, how does the growth inhibition read?
Its growth inhibition is -0.799%.

`N#C[C@@H]1C[C@@H]2C[C@@H]2N1C(=O)[C@@H](N)C12CC3CC(CC(O)(C3)C1)C2` was tested. Which growth inhibition did it give?
The growth inhibition was 5.53%.

Which growth inhibition does the source give for `CC(C)CC(N)=O` here?
The growth inhibition was 0.0712%.

With `COc1ccccc1OCC(O)COC(N)=O` (stereo not drawn) as the compound, how does the growth inhibition read?
Its growth inhibition is 0.0917%.

How did the growth inhibition turn out when `CCCc1cc(=O)[nH]c(=S)[nH]1` was run?
Its growth inhibition is -0.649%.

Which growth inhibition does the source give for `CC1(C)O[C@@H]2C[C@H]3[C@@H]4CCC5=CC(=O)C=C[C@]5(C)[C@@]4(F)[C@@H](O)C[C@]3(C)[C@]2(C(=O)CO)O1` here?
Its growth inhibition is 2.88%.

How did the growth inhibition turn out when `CN(C)CCOC(c1ccccc1)c1ccccc1` was run?
The growth inhibition was -3.3%.

`CCOC(=O)c1c(CSc2ccccc2)n(C)c2cc(Br)c(O)c(CN(C)C)c12` was tested. Which growth inhibition did it give?
The growth inhibition was 0.0757%.

`CS(=O)(=O)c1ccc(C2=C(c3ccccc3)C(=O)OC2)cc1` was tested. Which growth inhibition did it give?
Its growth inhibition is -1.94%.

Which growth inhibition does the source give for `Fc1ccc([C@@H]2CCNC[C@H]2COc2ccc3c(c2)OCO3)cc1` here?
The growth inhibition was -1.48%.

`NC(=O)c1ncn([C@@H]2O[C@H](CO)[C@@H](O)[C@H]2O)c1O` was tested. Which growth inhibition did it give?
The growth inhibition was 1.1%.

`COc1cc2c(cc1O)CC[C@@H]1[C@@H]2CC[C@]2(C)[C@@H](O)CC[C@@H]12` was tested. Which growth inhibition did it give?
The growth inhibition was 13.2%.

For `COc1ccccc1OCC(O)CO` (stereo not drawn), which growth inhibition is on record?
Its growth inhibition is -1.85%.

Which growth inhibition does the source give for `CC(=O)O[C@H]1C(=O)[C@@]2(C)[C@H]([C@H](OC(=O)c3ccccc3)[C@]3(O)C[C@H](OC(=O)[C@H](O)[C@@H](NC(=O)c4ccccc4)c4ccccc4)C(C)=C1C3(C)C)[C@]1(OC(C)=O)CO[C@@H]1C[C@@H]2O` here?
Its growth inhibition is 32.7%.

For `CC1CNc2c(cccc2S(=O)(=O)N[C@@H](CCCNC(=N)N)C(=O)N2CC[C@@H](C)C[C@@H]2C(=O)O)C1` (stereo partly drawn), which growth inhibition is on record?
The growth inhibition was -0.0474%.

For `N[C@@H]1CN(c2c(F)cc3c(=O)c(C(=O)O)cn([C@@H]4C[C@@H]4F)c3c2Cl)CC12CC2`, which growth inhibition is on record?
The growth inhibition was 3.53%.

For `C=Cc1c(C)c2cc3nc(cc4[nH]c(cc5nc(cc1[nH]2)C(C)=C5CCC(=O)O)c(CCC(=O)OC)c4C)C1(C)C3=CC=C(C(=O)OC)C1C(=O)OC` (stereo not drawn), which growth inhibition is on record?
Its growth inhibition is 1.95%.

`CN1CCN(CCCN2c3ccccc3Sc3ccc(C(F)(F)F)cc32)CC1` was tested. Which growth inhibition did it give?
Its growth inhibition is 7.39%.

For `CC(c1cc2ccccc2s1)N(O)C(N)=O` (stereo not drawn), which growth inhibition is on record?
Its growth inhibition is -0.313%.

`CN1CCN(c2cc3c(cc2F)c(=O)c(C(=O)O)cn3-c2ccc(F)cc2)CC1` was tested. Which growth inhibition did it give?
The growth inhibition was 1.58%.

`CC1(C)S[C@@H]2[C@H](NC(=O)[C@H](NC(=O)N3CCNC3=O)c3ccccc3)C(=O)N2[C@H]1C(=O)O` was tested. Which growth inhibition did it give?
Its growth inhibition is 1.59%.

How did the growth inhibition turn out when `Cc1cccn2c(=O)c(-c3nnn[nH]3)cnc12` was run?
Its growth inhibition is 1.29%.

For `CC(C)(C(=O)O)c1ccc(C(O)CCCN2CCC(C(O)(c3ccccc3)c3ccccc3)CC2)cc1` (stereo not drawn), which growth inhibition is on record?
Its growth inhibition is 2.4%.

With `CCOC(=O)CC(=O)N1CCSC1COc1ccccc1OC` (stereo not drawn) as the compound, how does the growth inhibition read?
Its growth inhibition is 5.96%.

With `Cc1cnc(NC(=O)C2=C(O)c3ccccc3S(=O)(=O)N2C)s1` as the compound, how does the growth inhibition read?
The growth inhibition was -0.277%.

Which growth inhibition does the source give for `CC(C)(S)[C@@H](N)C(=O)O` here?
The growth inhibition was 0.519%.

How did the growth inhibition turn out when `CCCCNC(=O)NS(=O)(=O)c1ccc(C)cc1` was run?
The growth inhibition was 2.32%.

How did the growth inhibition turn out when `CCN1CCN(C(=O)NC(C(=O)NC2C(=O)N3C(C(=O)O)=C(CSc4nnnn4C)CSC23)c2ccc(O)cc2)C(=O)C1=O` (stereo not drawn) was run?
Its growth inhibition is 0.547%.

System: HGGX6 (H3.3 G34R paediatric high-grade glioma line)
Assay: as above
Conditions: 33 µM
Procedure, shortened: as §1

Which growth inhibition does the source give for `Oc1ccc(/C=C/c2cc(O)cc(O)c2)cc1` here?
Its growth inhibition is 2.36%.

How did the growth inhibition turn out when `CN1C2CCCC1CC(NC(=O)c1nn(C)c3ccccc13)C2` (stereo not drawn) was run?
The growth inhibition was 1.21%.

How did the growth inhibition turn out when `CC(C)(C)c1nc(-c2cccc(NS(=O)(=O)c3c(F)cccc3F)c2F)c(-c2ccnc(N)n2)s1` was run?
Its growth inhibition is 4.05%.

With `CC(C)OC(=O)C(C)(C)Oc1ccc(C(=O)c2ccc(Cl)cc2)cc1` as the compound, how does the growth inhibition read?
The growth inhibition was -3.05%.

For `CC1CCc2cc(F)cc3c(=O)c(C(=O)O)cn1c23` (stereo not drawn), which growth inhibition is on record?
Its growth inhibition is 2.29%.

With `CC(=O)NC[C@H]1CN(c2ccc(N3CCOCC3)c(F)c2)C(=O)O1` as the compound, how does the growth inhibition read?
The growth inhibition was 1.89%.

For `O=C(O)c1ccccc1`, which growth inhibition is on record?
The growth inhibition was -1.44%.

Which growth inhibition does the source give for `Cc1ccnc2c1NC(=O)c1cccnc1N2C1CC1` here?
Its growth inhibition is -1.94%.

With `Nc1nc2ccc(OC(F)(F)F)cc2s1` as the compound, how does the growth inhibition read?
Its growth inhibition is 2.46%.

With `CCOC(=O)c1ncn2c1CN(C)C(=O)c1cc(F)ccc1-2` as the compound, how does the growth inhibition read?
The growth inhibition was 0.552%.

`Nc1nccs1` was tested. Which growth inhibition did it give?
Its growth inhibition is -1.25%.

Which growth inhibition does the source give for `Cn1ccnc1S` here?
Its growth inhibition is -0.968%.

`N#C[C@@H]1C[C@@H]2C[C@@H]2N1C(=O)[C@@H](N)C12CC3CC(CC(O)(C3)C1)C2` was tested. Which growth inhibition did it give?
The growth inhibition was 2.65%.

How did the growth inhibition turn out when `CC(C)CC(N)=O` was run?
The growth inhibition was 1.61%.

How did the growth inhibition turn out when `COc1ccccc1OCC(O)COC(N)=O` (stereo not drawn) was run?
The growth inhibition was 1%.

With `CCCc1cc(=O)[nH]c(=S)[nH]1` as the compound, how does the growth inhibition read?
Its growth inhibition is -0.265%.

`CC1(C)O[C@@H]2C[C@H]3[C@@H]4CCC5=CC(=O)C=C[C@]5(C)[C@@]4(F)[C@@H](O)C[C@]3(C)[C@]2(C(=O)CO)O1` was tested. Which growth inhibition did it give?
The growth inhibition was 0.928%.

For `CN(C)CCOC(c1ccccc1)c1ccccc1`, which growth inhibition is on record?
The growth inhibition was -2.72%.

`CCOC(=O)c1c(CSc2ccccc2)n(C)c2cc(Br)c(O)c(CN(C)C)c12` was tested. Which growth inhibition did it give?
The growth inhibition was -2.62%.

How did the growth inhibition turn out when `CS(=O)(=O)c1ccc(C2=C(c3ccccc3)C(=O)OC2)cc1` was run?
Its growth inhibition is -2.78%.

Which growth inhibition does the source give for `Fc1ccc([C@@H]2CCNC[C@H]2COc2ccc3c(c2)OCO3)cc1` here?
The growth inhibition was 0.754%.

`NC(=O)c1ncn([C@@H]2O[C@H](CO)[C@@H](O)[C@H]2O)c1O` was tested. Which growth inhibition did it give?
The growth inhibition was 0.705%.

`COc1cc2c(cc1O)CC[C@@H]1[C@@H]2CC[C@]2(C)[C@@H](O)CC[C@@H]12` was tested. Which growth inhibition did it give?
The growth inhibition was 11.7%.

With `COc1ccccc1OCC(O)CO` (stereo not drawn) as the compound, how does the growth inhibition read?
Its growth inhibition is -0.626%.

With `CC(=O)O[C@H]1C(=O)[C@@]2(C)[C@H]([C@H](OC(=O)c3ccccc3)[C@]3(O)C[C@H](OC(=O)[C@H](O)[C@@H](NC(=O)c4ccccc4)c4ccccc4)C(C)=C1C3(C)C)[C@]1(OC(C)=O)CO[C@@H]1C[C@@H]2O` as the compound, how does the growth inhibition read?
Its growth inhibition is 16.2%.

How did the growth inhibition turn out when `CC1CNc2c(cccc2S(=O)(=O)N[C@@H](CCCNC(=N)N)C(=O)N2CC[C@@H](C)C[C@@H]2C(=O)O)C1` (stereo partly drawn) was run?
The growth inhibition was -1.28%.

With `N[C@@H]1CN(c2c(F)cc3c(=O)c(C(=O)O)cn([C@@H]4C[C@@H]4F)c3c2Cl)CC12CC2` as the compound, how does the growth inhibition read?
The growth inhibition was 0.649%.

How did the growth inhibition turn out when `C=Cc1c(C)c2cc3nc(cc4[nH]c(cc5nc(cc1[nH]2)C(C)=C5CCC(=O)O)c(CCC(=O)OC)c4C)C1(C)C3=CC=C(C(=O)OC)C1C(=O)OC` (stereo not drawn) was run?
Its growth inhibition is 0.712%.

With `CN1CCN(CCCN2c3ccccc3Sc3ccc(C(F)(F)F)cc32)CC1` as the compound, how does the growth inhibition read?
The growth inhibition was 8.55%.

For `CC(c1cc2ccccc2s1)N(O)C(N)=O` (stereo not drawn), which growth inhibition is on record?
The growth inhibition was -1.42%.

With `CN1CCN(c2cc3c(cc2F)c(=O)c(C(=O)O)cn3-c2ccc(F)cc2)CC1` as the compound, how does the growth inhibition read?
Its growth inhibition is -0.335%.

`CC1(C)S[C@@H]2[C@H](NC(=O)[C@H](NC(=O)N3CCNC3=O)c3ccccc3)C(=O)N2[C@H]1C(=O)O` was tested. Which growth inhibition did it give?
Its growth inhibition is -0.0472%.

`Cc1cccn2c(=O)c(-c3nnn[nH]3)cnc12` was tested. Which growth inhibition did it give?
The growth inhibition was -0.465%.

How did the growth inhibition turn out when `CC(C)(C(=O)O)c1ccc(C(O)CCCN2CCC(C(O)(c3ccccc3)c3ccccc3)CC2)cc1` (stereo not drawn) was run?
The growth inhibition was -0.102%.

How did the growth inhibition turn out when `CCOC(=O)CC(=O)N1CCSC1COc1ccccc1OC` (stereo not drawn) was run?
The growth inhibition was 2.78%.

`Cc1cnc(NC(=O)C2=C(O)c3ccccc3S(=O)(=O)N2C)s1` was tested. Which growth inhibition did it give?
Its growth inhibition is -2.36%.

`CC(C)(S)[C@@H](N)C(=O)O` was tested. Which growth inhibition did it give?
Its growth inhibition is -2.1%.

Which growth inhibition does the source give for `CCCCNC(=O)NS(=O)(=O)c1ccc(C)cc1` here?
Its growth inhibition is -1.26%.

For `CCN1CCN(C(=O)NC(C(=O)NC2C(=O)N3C(C(=O)O)=C(CSc4nnnn4C)CSC23)c2ccc(O)cc2)C(=O)C1=O` (stereo not drawn), which growth inhibition is on record?
Its growth inhibition is -2.32%.
